This passage reports growth inhibition, inhibition and outcome results from PubChem BioAssay.

Test [1] is described as follows: antimalarial activity against Dd2 strain (AID 2302;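 active = growth inhibition above 50% at the single 2 µM test dose, taken to imply half-maximal potency below 2 µM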;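 also: 0% = DMSO untreated growth and 100% = chloroquine plus artemisinin killed control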). The note with it: P. falciparum Dd2 in RBCs, LDH growth readout, 72 h; at 2 µM; stronger effect = higher value.
Test [2] in a line: human hepatoma cell viability loss – ATP luminescence, cytotoxicity control for P. falciparum antimalarial project, primary screen (AID 2303;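 active = inhibition above 50%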;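 also: 0% = DMSO wells and 100% = digitonin-killed cells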). The note with it: HepG2 viability, 24-48 h, at 10 µM, stronger effect = higher value.
The target in test [3] is L-lactate dehydrogenase (Plasmodium falciparum (isolate CDC / Honduras)) (UniProt Q27743). Description: PfLDH activity inhibition – cell lysate, 3D7 strain, counter-screen for P. falciparum growth inhibition project (AID 2304).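 Also: 0% = vehicle and 100% = reference inhibitor.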 Particulars: P. falciparum 3D7 crude extract, LDH APAD/NBT absorbance; at 2 µM; stronger effect = higher value. A general note: The purpose of a counterscreen is to sort out artefacts and off-target activity.
L-lactate dehydrogenase (Plasmodium falciparum (isolate CDC / Honduras)), sequence (Q27743 whole entry, looked up): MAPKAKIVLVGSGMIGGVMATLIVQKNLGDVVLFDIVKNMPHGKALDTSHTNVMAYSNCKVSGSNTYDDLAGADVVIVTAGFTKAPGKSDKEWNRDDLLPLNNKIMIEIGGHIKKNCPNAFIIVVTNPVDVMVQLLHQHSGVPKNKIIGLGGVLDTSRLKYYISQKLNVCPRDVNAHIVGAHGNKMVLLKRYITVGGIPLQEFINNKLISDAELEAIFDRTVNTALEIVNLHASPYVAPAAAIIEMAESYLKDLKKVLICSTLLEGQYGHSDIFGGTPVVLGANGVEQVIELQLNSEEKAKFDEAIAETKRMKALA

Test [4] can be described thus: inhibition of 3D7 malaria parasite growth – strain 3D7 (AID 2306).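 Also: 0% = DMSO wells and 100% = chloroquine plus artemisinin control wells.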 The note with it: P. falciparum 3D7 erythrocytic growth, LDH absorbance, 72 h; at 2 µM; stronger effect = higher value.
For test [5], the target named is Calcium-dependent protein kinase 1 (Plasmodium falciparum (isolate 3D7)) (UniProt P62344). Briefly: PfCDPK1 kinase inhibitors, biochemical, TCAMS library (AID 1159585; cut-off not given, nearly all actives have IC50 up to about 0.98 µM;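 also: inhibitors leave more ATP so luminescence rises with inhibition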). Particulars: recombinant PfCDPK1, Kinase-Glo ATP depletion luminescence. On the technique in general: Kinase-Glo reads ATP consumption through a luciferase reaction.
Calcium-dependent protein kinase 1 (Plasmodium falciparum (isolate 3D7)), sequence (P62344 whole entry, looked up): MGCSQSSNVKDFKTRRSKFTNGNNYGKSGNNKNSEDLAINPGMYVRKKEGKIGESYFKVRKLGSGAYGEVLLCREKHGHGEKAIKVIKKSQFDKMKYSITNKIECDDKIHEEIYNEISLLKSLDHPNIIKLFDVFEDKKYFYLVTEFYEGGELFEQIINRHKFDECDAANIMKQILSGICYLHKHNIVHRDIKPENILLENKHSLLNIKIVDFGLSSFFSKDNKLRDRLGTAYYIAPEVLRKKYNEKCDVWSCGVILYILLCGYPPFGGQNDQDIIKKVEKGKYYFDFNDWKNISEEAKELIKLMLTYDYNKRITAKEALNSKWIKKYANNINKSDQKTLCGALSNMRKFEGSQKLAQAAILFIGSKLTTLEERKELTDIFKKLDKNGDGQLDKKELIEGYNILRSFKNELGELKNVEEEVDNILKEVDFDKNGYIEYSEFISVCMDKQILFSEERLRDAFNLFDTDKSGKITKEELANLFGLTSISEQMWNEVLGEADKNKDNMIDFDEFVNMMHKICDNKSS
In test [6] the target is Plasmodium falciparum protein kinase 6 (PK6, PF3D7_1337100) (UniProt Q8IDW1). Briefly: PfPK6 kinase inhibitors, biochemical, TCAMS library (AID 1159586). Particulars: recombinant PfPK6, Kinase-Glo ATP depletion luminescence.
Plasmodium falciparum protein kinase 6 (PK6, PF3D7_1337100), sequence (Q8IDW1 1-305): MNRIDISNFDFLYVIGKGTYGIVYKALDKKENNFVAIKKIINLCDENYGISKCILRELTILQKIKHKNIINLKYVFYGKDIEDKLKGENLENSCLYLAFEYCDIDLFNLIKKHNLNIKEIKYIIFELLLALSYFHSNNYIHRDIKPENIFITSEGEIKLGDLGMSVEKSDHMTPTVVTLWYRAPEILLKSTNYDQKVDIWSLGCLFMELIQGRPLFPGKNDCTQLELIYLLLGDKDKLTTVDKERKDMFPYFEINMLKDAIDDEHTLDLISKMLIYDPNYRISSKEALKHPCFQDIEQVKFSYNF
Test [7] concerns the target Protein kinase 7 (PK7), Plasmodium falciparum 3D7 (PF3D7_0213400) (UniProt Q7YTF7). Description: inhibition of Plasmodium PK7 catalytic activity – biochemical, TCAMS antimalarial set, Kinase-Glo luminescence (AID 1159587). The note with it: recombinant PfPK7, Kinase-Glo ATP depletion luminescence.
Test [8] deals with Calcium-dependent protein kinase 4 (Plasmodium falciparum (isolate 3D7)) (UniProt Q8IBS5). Briefly: PfCDPK4 kinase inhibitors, biochemical, TCAMS library (AID 1159588; cut-off not given, nearly all actives have IC50 up to about 0.91 µM). The note with it: recombinant PfCDPK4, Kinase-Glo ATP depletion luminescence.
Calcium-dependent protein kinase 4 (Plasmodium falciparum (isolate 3D7)), sequence (Q8IBS5 whole entry, looked up): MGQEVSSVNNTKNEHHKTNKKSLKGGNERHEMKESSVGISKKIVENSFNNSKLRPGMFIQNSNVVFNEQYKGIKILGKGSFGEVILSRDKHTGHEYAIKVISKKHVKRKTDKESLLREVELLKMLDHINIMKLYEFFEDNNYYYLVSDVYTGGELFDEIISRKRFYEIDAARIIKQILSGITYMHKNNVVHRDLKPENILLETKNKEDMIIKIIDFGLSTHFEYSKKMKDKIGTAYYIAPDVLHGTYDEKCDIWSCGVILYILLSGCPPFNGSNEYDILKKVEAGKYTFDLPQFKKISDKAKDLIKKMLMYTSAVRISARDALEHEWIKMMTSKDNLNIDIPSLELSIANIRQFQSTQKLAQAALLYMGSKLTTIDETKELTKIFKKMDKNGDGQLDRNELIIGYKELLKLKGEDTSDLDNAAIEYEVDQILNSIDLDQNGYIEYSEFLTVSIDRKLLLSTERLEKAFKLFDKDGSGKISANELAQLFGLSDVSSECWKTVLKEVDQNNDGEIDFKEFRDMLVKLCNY

Unmarked numbers belong to inactive results. For some of these results: Results with a measured potency or affinity are listed apart. The source made the active and inactive calls. Unless noted, no rule for the calls is given here.

Protein kinase 7 (PK7), Plasmodium falciparum 3D7 (PF3D7_0213400), sequence (Q7YTF7 1-343): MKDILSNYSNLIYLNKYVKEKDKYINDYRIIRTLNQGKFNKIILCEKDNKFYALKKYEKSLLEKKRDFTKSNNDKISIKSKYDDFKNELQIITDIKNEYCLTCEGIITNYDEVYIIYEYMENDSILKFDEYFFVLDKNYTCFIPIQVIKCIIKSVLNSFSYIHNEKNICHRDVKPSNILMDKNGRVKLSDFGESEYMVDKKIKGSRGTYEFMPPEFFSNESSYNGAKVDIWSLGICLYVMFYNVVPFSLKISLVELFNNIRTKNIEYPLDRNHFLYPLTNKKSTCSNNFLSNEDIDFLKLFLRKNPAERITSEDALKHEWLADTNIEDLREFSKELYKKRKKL

As to `CC(C)C(NC(=O)Cc1cccc2ccccc12)C(=O)Nc1cccc(C#N)c1` (stereo not given), the growth inhibition is 91% (active) in test [1] and 92% (active) in test [4]. Further, the inhibition (in general, the relative decrease from the control value, in per cent) in test [2] is -3%; in test [3], 0%. The result in test [5], in test [6], in test [7] and in test [8] was inactive.
Turning to `CCN(CC)CCN(Cc1ccc(-c2ccc(C(F)(F)F)cc2)cc1)C(=O)Cn1c(CCc2cccc(F)c2F)nc(=O)c2sccc21`, the growth inhibition in test [1] is 70% (active); in test [4] it was 96% (active). Besides, the inhibition in test [2] was 70% (active); in test [3] it was 6%. For the same compound, the result in test [5], in test [6], in test [7] and in test [8] was inactive.
Turning to `CC(=O)c1cccc(NC(=O)C2c3ccccc3C(=O)N(CC(C)C)C2c2cccs2)c1` (stereo not given), the growth inhibition in test [1] and in test [4] was 100% (active) in each case. Further, the inhibition in test [2] was 11%; in test [3], -2%. Further, the outcome in test [5], in test [6], in test [7] and in test [8] was inactive.
For the compound `COc1ccc2nccc([C@@H](O)CN3CCC(NCCNc4cccc(F)c4)CC3)c2c1`, the results for the growth inhibition in test [1] and in test [4] were 73% (active) and 98% (active), respectively. Further, the inhibition was 11% in test [2] and 0% in test [3]. In addition, the result in test [5], in test [6], in test [7] and in test [8] was inactive.
Regarding `Cc1cc(Nc2ccc(C(C)(C)C)cc2)c2[nH]ncc2n1`, the growth inhibition is 63% (active) in test [1] and 83% (active) in test [4]. The inhibition is 31% in test [2] and 0% in test [3]. Also, the result in test [5], in test [6], in test [7] and in test [8] was inactive.
In the case of `CC(C)(C)SCC(O)Cn1c2ccc(Br)cc2c2cc(Br)ccc21` (stereo not given), the figures for the growth inhibition in test [1] and in test [4] were 79% (active) and 87% (active), respectively. Moreover, the results for the inhibition in test [2] and in test [3] were 4% and 1%, respectively. The outcome in test [5], in test [6], in test [7] and in test [8] was inactive.
Take `CCCN(CCC)CCCNc1ccc(C(=O)Nc2ccc(OCC)cc2)cc1[N+](=O)[O-]`: the results for the growth inhibition in test [1] and in test [4] were 2% and 89% (active), respectively. Moreover, the inhibition in test [2] is 7%; in test [3], -4%. In addition, the result in test [5], in test [6], in test [7] and in test [8] was inactive.
As for `CN(C)c1ccc(-c2csc(C(=O)NC3CCCCN(Cc4ccc(C(C)(C)C)cc4)C3)c2)cc1` (stereo not given), the growth inhibition in test [1] was 55% (active); in test [4], 84% (active). Moreover, the inhibition is 17% in test [2] and 4% in test [3]. In addition, the outcome in test [5], in test [6], in test [7] and in test [8] was inactive.
Take `Cc1ccc(O)c(C(=O)c2cnc3c(c2)c(-c2ccc(F)cc2)c(C#N)c(=O)n3C)c1`: the growth inhibition was 56% (active) in test [1] and 93% (active) in test [4]. For the same compound, the inhibition in test [2] is 17%; in test [3], 2%. Also, the result in test [5], in test [6], in test [7] and in test [8] was inactive.
For `Cc1nnc2c(NC(=O)NC3CCCC3)cc3cc(-c4ccc(CN5CCN(C)CC5)cc4)ccc3n12`, the results for the growth inhibition in test [1] and in test [4] were 91% (active) and 99% (active), respectively. In addition, the inhibition was 100% (active) in test [2] and -1% in test [3]. Besides, the result in test [5], in test [6], in test [7] and in test [8] was inactive.
In the case of `O=C(Nc1nc2ccc(Cl)cc2s1)c1csnn1`, the growth inhibition in test [1] is 99% (active); in test [4], 96% (active). Also, the figures for the inhibition in test [2] and in test [3] were 15% and 3%, respectively. In addition, the outcome in test [5], in test [6], in test [7] and in test [8] was inactive.
As to `CC(C)(CNC(=O)/C=C/c1ccc(C(F)(F)F)cc1)CNc1cc(=O)c2ccccc2[nH]1`, the growth inhibition in test [1] was 27%; in test [4], 95% (active). In addition, the inhibition is -1% in test [2] and -6% in test [3]. Further, the result in test [5], in test [6], in test [7] and in test [8] was inactive.
On to `CC(C)c1sc(N2CCN(C)CC2)nc1C(=O)NCCc1cccc(Cl)c1`, for which the growth inhibition in test [1] was 15%; in test [4], 91% (active). Besides, the inhibition in test [2] is 9%; in test [3], -1%. Also, the outcome in test [5], in test [6], in test [7] and in test [8] was inactive.
For `COc1ccc(OC)c(C=NNc2nc3ccccc3[nH]2)c1`, the growth inhibition in test [1] was 28%; in test [4] it was 99% (active). Moreover, the inhibition is -6% in test [2] and 7% in test [3]. The outcome in test [5], in test [6], in test [7] and in test [8] was inactive.
For the compound `COc1cc(F)c2ncc(Cl)c([C@H](O)CN3CCC(NCc4ccc5c(n4)NC(=O)CO5)CC3)c2c1`, the growth inhibition in test [1] and in test [4] was 99% (active) throughout. For the same compound, the inhibition in test [2] is 14%; in test [3] it was -1%. In addition, the result in test [5], in test [6], in test [7] and in test [8] was inactive.
On to `Cc1nc(N)nc(N)c1OCCCCOc1ccccc1`, for which the figures for the growth inhibition in test [1] and in test [4] were 4% and 94% (active), respectively. The figures for the inhibition in test [2] and in test [3] were 62% (active) and -1%, respectively. Besides, the result in test [5], in test [6], in test [7] and in test [8] was inactive.
Turning to `Cc1cc(NN=Cc2cccc([N+](=O)[O-])c2)c2cc(F)ccc2n1`, the growth inhibition in test [1] was 99% (active); in test [4], 102% (active). Moreover, the inhibition in test [2] is 3%; in test [3] it was -5%. The outcome in test [5], in test [6], in test [7] and in test [8] was inactive.
For the compound `Cc1[nH]c(C)c(-c2ccc(OCc3cc(F)cc(F)c3)nc2)c(=O)c1Br`, the growth inhibition in test [1] was 97% (active); in test [4] it was 98% (active). In addition, the inhibition is 37% in test [2] and -7% in test [3]. Moreover, the result in test [5], in test [6], in test [7] and in test [8] was inactive.
In the case of `Cc1cccc(CNc2nc(C)cc(N[C@@H](Cc3ccccc3)C(=O)NCc3cccc(F)c3)n2)c1`, the growth inhibition was 82% (active) in test [1] and 101% (active) in test [4]. Besides, the inhibition is 39% in test [2] and -2% in test [3]. Moreover, the result in test [5], in test [6], in test [7] and in test [8] was inactive.
`c1ccc(CNCc2cccc(-c3cccc(-c4nc5ccccc5[nH]4)c3)c2)cc1`: the growth inhibition was 38% in test [1] and 102% (active) in test [4]. The inhibition was 12% in test [2] and -5% in test [3]. In addition, the result in test [5], in test [6], in test [7] and in test [8] was inactive.
